Measured values from ChEMBL document CHEMBL3988442, “University of Dundee, Small-Polar-MMV Screening Library” (2021).
About 950 (1.4%) of roughly 69,000 compounds showed an effect of 50% or more. For the sample, strong results were picked, then their nearest neighbours and some compounds at random.

system: Mycobacterium tuberculosis; assay: Cornell M. t heat shock assay; format: functional, organism-based; design: dose or concentration left out as unconfirmed; note: in the data most compounds retested in dose-response had high values

SMILES	Percent Effect
Oc1cc(-c2nccs2)nc(C2CCN(Cc3cccs3)CC2)n1	15.4%
Cc1ncsc1C(=O)NCc1ccnc(OCC(F)(F)F)c1	-36.25%
CCCn1cc(-c2cc(-c3c[nH]cn3)c(C#N)c(N)n2)c(C)n1	15.71%
Cc1cc(=O)n(CC(=O)Nc2ccc(Cl)cc2)nc1C	-4.62%
COc1ccc(-c2cnc3c(c2)CN(C2CC2)C(=O)CCN3)cc1	36.55%
COCCN1CCC2(COCCN(Cc3ccc4c(c3)OCO4)C2)C1.O=C(O)C(F)(F)F.O=C(O)C(F)(F)F (stereo not drawn)	-9.9%
Cc1cccc(CN2C[C@@H]3COC[C@]3(COc3cccnc3)C2)n1.O=C(O)C(F)(F)F.O=C(O)C(F)(F)F.O=C(O)C(F)(F)F	-8.53%
CN(C)CC(=O)N1CCC2(CCc3cc(-c4cccnc4)ccc32)CC1.O=C(O)C(F)(F)F.O=C(O)C(F)(F)F	53.15%
Cc1nnc(N2CC[C@H]3C[C@H](C(=O)N(C)C)O[C@@H]3C2)s1.O=C(O)C(F)(F)F	7.027%
COCCN(Cc1sccc1C)Cc1nccn1CCOC	-20.4%
Cc1nc(Nc2ccccn2)cc(C2CCCN2Cc2ncc[nH]2)n1 (stereo not drawn)	21.63%
Cn1ncc2c1CN(Cc1cccnc1)CC2COCC1CC1.O=C(O)C(F)(F)F.O=C(O)C(F)(F)F.O=C(O)C(F)(F)F (stereo not drawn)	-6.244%
O=C1CCNc2ncc(-c3ccccc3Cl)cc2CN1C1CC1	39.75%
Cc1ncsc1CN1C[C@@H]2COC[C@]2(CNC(=O)c2ccccc2)C1.O=C(O)C(F)(F)F	-24.18%
Cc1csc(NC(=O)c2cnc(C3CCCN3)cn2)n1.Cl (stereo not drawn)	82.89%
O=C(Nc1ccccc1)N1C(CO)[C@]2(O)CC[C@H]1CC2 (stereo partly drawn)	-13.23%
CCN(Cc1cccc(Cl)c1)Cc1ncc(C(C)(C)C)o1	-28.51%
Cc1oncc1C(=O)NCc1cc(=O)n2c(n1)CN(C(C)C)CCC2.O=C(O)C(F)(F)F	-32.5%
Cc1cccnc1C(Cc1ccsc1)NCc1cnc(N(C)C)nc1 (stereo not drawn)	69.2%
CCc1cc(NCCNC(=O)c2cccnc2)n2nc(C)c(C)c2n1	-20.84%
Fc1ccc(F)c(CN2CCC(c3n[nH]c4ncccc34)CC2)c1.O=C(O)CC(O)(CC(=O)O)C(=O)O	-14.52%
Cc1nc(CN2CCc3cc(C(=O)O)c(N(C)C)nc3CC2)cs1.O=C(O)C(F)(F)F.O=C(O)C(F)(F)F	3.488%

SMILES	Percent Effect
Cc1nc(CNCc2cccc(OC34CCCN(CC3)C4)c2)n[nH]1 (stereo not drawn)	-9.099%
Cc1nc(C(C)(C)NC(=O)Nc2ccc(C#N)cc2)no1	-15.18%
CCCNC(=O)NC(=O)CNC(C)(C)c1ccc2c(c1)OCCO2	99.39%
CCOc1cccc(C(=O)Nc2ccn(CC)n2)c1	10.2%
Cc1nc(CN2CCc3nc(N4CCCC4)nc(NC(C)C)c3C2)cs1	104.3%
CCCc1nc(N2CCN(CC)CC2)c2c(n1)c(C)nn2CC	-31.53%
c1cc(-c2nc(CN3CCc4c(ncn4C4CC4)C3)cs2)cs1	24.33%
Cl.c1cncc(CNCc2cccs2)c1	5.045%
COCCN1CCO[C@H]2CN(Cc3cccc(C)n3)C[C@H]21.O=C(O)C(F)(F)F.O=C(O)C(F)(F)F	-1.731%
CCn1ccc(-c2cc(C(=O)O)n3nc(C)c(Cl)c3n2)n1	6.637%
CC(C)Oc1ncnc2c1CCN(Cc1ccco1)CC2.O=C(O)C(F)(F)F	-23.01%
Cc1ccc(OCc2nc(CNCCn3cccn3)cs2)cc1	94.11%
O=C(O)C(=O)O.c1coc(CN2CCC(c3ccc4c(c3)OCO4)CC2)c1	5.355%
O=C(O)C(F)(F)F.O=C(O)C(F)(F)F.O=C(O)C(F)(F)F.c1ccc(COC[C@H]2CC[C@H]3[C@H](CCN3Cc3ccccn3)O2)nc1	4.762%
COCCN1CCC2(CC1)CN(C(=O)c1ccco1)CCO2.O=C(O)C(F)(F)F	-23.42%
COCCn1ccnc1C1CCCN(C(=O)CSCC2CC2)C1 (stereo not drawn)	75.33%
CCO[C@@H]1CC[C@H]2[C@H]1OCCN2Cc1ccoc1.O=C(O)C(F)(F)F	1.857%
CCOc1cc(C)nc(N2CCN(C(=O)c3cc(C)on3)CC2)n1	-16.01%
O=C(O)C(F)(F)F.O=C(O)C(F)(F)F.O=C(c1ccnnc1)N1CCN2C[C@H](OCc3cccnc3)C[C@H]2C1	-1.051%
O=C(CN1C(=O)CCNC1=O)N1CCC(c2ccc(F)cc2)C1 (stereo not drawn)	18.83%
CC(C)n1c2ccccc2c2c1cc(C(=O)N(C)C)n2C(=O)N(C)C	11.26%
O=C(c1cccnc1O)N1CCC2(CCCO2)CC1	-109.6%

SMILES	Percent Effect
CNC(=O)c1cccc(CNC(C)c2cc(C)ccc2OC(F)F)c1 (stereo not drawn)	-18.66%
Cc1noc(C)c1C(=O)N1C[C@H]2CC[C@@H]1CN(c1cnccn1)C2	-7.98%
Cc1cc(C)n(C2CN(Cc3nc4cc(Cl)ccc4n3C)C2)n1	97.92%
O=C1CN(C(=O)c2ccc(F)cc2)CC(O)CN1Cc1cccs1 (stereo not drawn)	62.26%
Cc1cccc(CN2C[C@@H](C)[C@@]3(CCN(CC(=O)N(C)C)C3=O)C2)c1.O=C(O)C(F)(F)F	-6.766%
CN(C)C(=O)Cc1ccccc1NCc1cccc(F)c1F	-10.01%
O=C(NC1CCC1)[C@@H]1C[C@@H]2CCN(Cc3cccs3)C[C@@H]2O1.O=C(O)C(F)(F)F	3.012%
CCn1c(CN(C)C)nnc1C1CCN(c2ccnc(C)c2)CC1	105.5%
Cc1nc(NCc2noc(C3CCCO3)n2)c2sccc2n1 (stereo not drawn)	-5.869%
c1ccc(-c2nc(CNCC3CCCN3c3cccnn3)co2)cc1 (stereo not drawn)	102.8%
CN(Cc1cc2n(n1)CCNC2)Cc1n[nH]c2c1CCCCC2	-10.71%
CC(C)c1cc(NCC(O)CO)n2nccc2n1 (stereo not drawn)	7.568%
COc1c(C2CCCN2CC(=O)Nc2nc(C)cs2)c(C)nn1C (stereo not drawn)	75.33%
Cl.Cn1ccnc1N1CCN(C(=O)Cc2ccccc2)CC1	-7.185%
COc1ccc(CN2C[C@@H]3OCCN(CCN4CCCC4)[C@@H]3C2)cc1.O=C(O)C(F)(F)F.O=C(O)C(F)(F)F.O=C(O)C(F)(F)F	-18.96%
CCOC(=O)CSc1nnc([C@@H](N)CC(C)C)o1.Cl	-13.08%
COCCN1C[C@@H]2[C@@H](OC)CCN(Cc3cccs3)[C@@H]2C1.O=C(O)C(F)(F)F.O=C(O)C(F)(F)F	-45.94%
Cc1nc(NCc2cccc(F)c2)cc(C2CCNCC2)n1.Cl	-3.606%
Cc1ccc(CCNC(=O)c2cccnc2)o1	80.23%
CCc1nnc2n1CC(CNCc1ccncc1)CC2 (stereo not drawn)	102.6%
CCc1nnc2n1CCN(Cc1ncc(-c3ccc(Cl)cc3)o1)C2	-1.022%
CCOc1ccc(Cl)cc1C1CCCN1.Cl (stereo not drawn)	-11.35%

SMILES	Percent Effect
CN(C)CCN1C(=O)CCCC12CCCN(Cc1cccs1)C2.O=C(O)C(F)(F)F.O=C(O)C(F)(F)F (stereo not drawn)	-7.663%
Cn1cc(CN2CCCC23CCN(C(=O)c2ccccc2)CC3)cn1.O=C(O)C(F)(F)F	-27.87%
COCCn1ccc2ccc(C(=O)N3CCN(C(C)=O)CC3)cc21	4.647%
CCc1nnc(Nc2cccc(C3CCN(S(=O)(=O)N(C)C)CC3)n2)s1	-4.928%
CCc1cnc(CN(C(C)=O)C2CCN(CCc3ccccn3)C2)o1 (stereo not drawn)	-12.32%
O=C(NCCc1cccs1)[C@H]1CO[C@H]2CCN(CC3CC3)C[C@H]2C1.O=C(O)C(F)(F)F	1.069%
Cc1cccn2cc(CN3CCCC(c4ccn[nH]4)C3)nc12 (stereo not drawn)	23.59%
CN(C)C(=O)COCC1CN(Cc2ccco2)Cc2ncn(C)c21.O=C(O)C(F)(F)F.O=C(O)C(F)(F)F (stereo not drawn)	31.48%
CC(C)CN1CC[C@H]2OCC[C@@H](C(=O)N3CCCO3)[C@@H]2C1.O=C(O)C(F)(F)F	-22.87%
O=C(O)C(F)(F)F.O=C(c1cccnc1)N1C[C@H]2CN(Cc3cccc(F)c3)C(=O)[C@H]2C1	-29.23%
COc1ncccc1CNC1CCc2c(ccc(=O)n2C)C1.O=C(O)C(F)(F)F.O=C(O)C(F)(F)F (stereo not drawn)	17.68%
O=C(O)C(F)(F)F.O=C1C[C@H]2[C@@H](CCN2C(=O)c2ccc[nH]2)N1CCN1CCCC1	-37.83%
CN(Cc1nc2ccccc2c(=O)[nH]1)C[C@@H]1CCCN2CCCC[C@H]12	44.63%
CN(CC1CCN(c2ccccc2)C1)c1ccc(Cn2ccnc2)cn1 (stereo not drawn)	105.3%
Cc1cc(NCc2cccc(C#N)c2)ccc1Br	-0.9935%
COc1ccc(NC(=O)NC(C)Cn2cccn2)cn1 (stereo not drawn)	0.2337%
CCN1Cc2ccccc2N(C(=O)C2CCC2)CCC1=O	52.52%
CCn1ncc2c1CCCC2NCc1ccc(C)s1 (stereo not drawn)	16.54%
CN1CCS(=O)(=O)[C@@H]2CCN(C(=O)CC(C)(C)C)CC[C@@H]21.O=C(O)C(F)(F)F	-1.789%
O=C1C[C@H]2CC[C@@H](CN1)N2C1CCOCC1	-8.619%
CC(O)CNc1nc(-c2cccnc2)nc2c1CCC2 (stereo not drawn)	6.387%
Cn1cccc1C(=O)N1C[C@H]2CN(Cc3cccs3)C[C@H]2C1.O=C(O)C(F)(F)F	-10.6%
